Inconclusive results are not listed. The source made the active and inactive calls. The call rests on the fitted dose curve; in most records, active means well fitted activation curve with a large enough effect; inconclusive means small, poorly fitted or top-dose-only effect; inactive means no such curve, though single readings can be large or run the other way.
Target: Rap guanine nucleotide exchange factor 3 (Homo sapiens) (UniProt O95398)
Experiment: Confirmatory qHTS for agonist of cAMP-regulated guanine nucleotide exchange factor 3 (EPAC1) (AID 1645881);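 further: EPAC1 catalysed release of BODIPY-GDP from Rap1B seen as fluorescence loss; nearly all actives have a fitted effect of over 75% in size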
Details: EPAC1 Rap1B BODIPY-GDP exchange fluorescence; series mostly up to 154 µM

Sequence of Rap guanine nucleotide exchange factor 3 (Homo sapiens) (O95398 whole entry, looked up): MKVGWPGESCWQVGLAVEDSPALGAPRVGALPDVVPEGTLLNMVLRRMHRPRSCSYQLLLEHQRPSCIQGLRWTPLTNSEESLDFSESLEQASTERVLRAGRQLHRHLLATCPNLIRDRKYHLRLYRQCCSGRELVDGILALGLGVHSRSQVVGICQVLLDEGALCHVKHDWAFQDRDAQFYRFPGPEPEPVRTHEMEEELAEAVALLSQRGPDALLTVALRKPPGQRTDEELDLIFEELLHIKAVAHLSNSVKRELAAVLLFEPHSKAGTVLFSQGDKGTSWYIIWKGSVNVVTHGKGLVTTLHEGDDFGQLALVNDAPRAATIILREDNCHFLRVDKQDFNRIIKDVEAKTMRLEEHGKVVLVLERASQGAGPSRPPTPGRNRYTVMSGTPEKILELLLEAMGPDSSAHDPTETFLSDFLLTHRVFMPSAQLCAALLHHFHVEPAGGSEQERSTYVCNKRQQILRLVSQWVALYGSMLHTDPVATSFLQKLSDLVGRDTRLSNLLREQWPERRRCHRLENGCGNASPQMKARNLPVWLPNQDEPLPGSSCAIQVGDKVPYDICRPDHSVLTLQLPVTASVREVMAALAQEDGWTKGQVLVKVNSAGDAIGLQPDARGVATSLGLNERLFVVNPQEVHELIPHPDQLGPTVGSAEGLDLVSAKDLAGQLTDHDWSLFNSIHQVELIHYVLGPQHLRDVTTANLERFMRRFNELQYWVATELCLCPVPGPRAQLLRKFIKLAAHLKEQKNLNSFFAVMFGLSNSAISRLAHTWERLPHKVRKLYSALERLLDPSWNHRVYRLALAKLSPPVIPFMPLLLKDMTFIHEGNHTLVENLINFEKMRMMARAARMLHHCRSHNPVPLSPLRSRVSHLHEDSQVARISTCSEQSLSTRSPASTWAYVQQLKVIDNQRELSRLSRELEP

Potency, inactive:
NS(=O)(=O)c1ccc(N/N=C/c2ccc(C(=O)O)cc2)c([N+](=O)[O-])c1
COc1ccc(/C=N/NC(=O)c2ccccc2O)cc1Cn1nnc2ccccc21
O=C(c1ccc(-c2ccccc2Cl)o1)N1CCC1
Fc1ccc2c(-c3cccc(C(F)(F)F)c3)c(-c3ccccc3)ncc2c1
CCOC(=O)[C@H](C)N1[C@H](C)[C@H](c2ccccc2)Oc2ccc(Cl)cc2S1(=O)=O
O=C(O)c1cc(NN=C2c3ccccc3-c3ccccc32)ccc1Cl
CC(c1ccon1)N(C)Cc1cn(C)nc1-c1cccc(Cl)c1 (configuration not stated)
CCCCCOC(=O)C1=C(C)Nc2nnnn2C1c1ccccc1Cl (configuration not stated)
O=C(O)C1Nc2c(Cl)cc(Cl)c(Cl)c2C2C=CCC12 (configuration not stated)
CCOC(=O)C1C(=O)C=C(c2ccc(C)cc2)CC1c1ccccc1 (configuration not stated)
Cc1ccc(O)c(CNc2ccc(S(=O)(=O)Nc3nccs3)cc2)c1
Cn1c(N)c(C(=O)COC(=O)Cc2ccc(Cl)c(Cl)c2)c(=O)n(C)c1=O
CCN(CC)S(=O)(=O)c1ccc2[nH]c(=O)cc(C(=O)Nc3ccc(C)c(S(=O)(=O)N(CC)CC)c3)c2c1
C[C@@H]1CCCCCCCCC(=O)OCCN1C(=O)OC(C)(C)C
COc1ccc(NC(=O)c2cccnc2NCCc2ccccc2)cc1
CCCCN(CCCC)Cc1cc(=O)oc2cc(OC)ccc12
C=C1CC2C(=O)N(Cc3cc(OC)ccc3OC)C(C(=O)OCC)(C(=O)OCC)C1N2C(=O)OC(C)(C)C (configuration not stated)

From PubChem BioAssay (NCATS)
